What was measured:
Conditions in all cases: concentration: 1 μM, replicates: in singlicate; n = 1
MRCKB = tested on: T1, MRCKB
T1 construct: gene CDC42BPB

MST1R = tested on: MST1R
MST1 = tested on: T2, MST1
T2 construct: gene STK4

MST2 = tested on: T3, MST2
T3 construct: gene STK3

MST3 = tested on: T4, MST3
T4 construct: gene STK24

MST4 = tested on: MST4
MTOR = tested on: MTOR
MUSK = tested on: MUSK
MYLK2 = tested on: MYLK2
MYLK4 = tested on: MYLK4
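Note: KINOMEscan kinase panel screen.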

Row | Structure (SMILES) | %Inh (MRCKB) | %Inh (MST1R) | %Inh (MST1) | %Inh (MST2) | %Inh (MST3) | %Inh (MST4) | %Inh (MTOR) | %Inh (MUSK) | %Inh (MYLK2) | %Inh (MYLK4)
1 | O=C1NC(=O)C(c2ccccc2)=C1Nc1cccc(O)c1 [SB-390534] | 0% | 20% | 7% | 24% | 0% | 9% | 0% | 8% | 16% | 15%
2 | CCC(=O)c1c(-c2ccccc2)c2cc(Cl)ccc2c(=O)n1Cc1ccc(C(=O)O)cc1 | 0% | 6% | 0% | 0% | 0% | 0% | 0% | 0% | 0% | 0%
3 | CCC(=O)c1c(-c2ccccc2)c2cc(Cl)ccc2c(=O)n1Cc1cc(S(C)(=O)=O)n(CCC(C)(C)O)n1 | 0% | 36% | 21% | 10% | 0% | 0% | 0% | 17% | 5% | 2%
4 | CCC(=O)c1c(-c2ccccc2)c2cc(Cl)ccc2c(=O)n1Cc1cc(C(=O)NC2CC2)n(C)n1 | 0% | 37% | 12% | 0% | 0% | 0% | 12% | 2% | 0% | 0%

From article PMC5540273 (PLoS ONE, 2017)
